In all, about 48,000 compounds went through this assay and about 13,000 (27%) showed an effect of 50% or more. The list shows a part of the results.
tested on: Wolbachia pipientis; experiment: Anti-Wolbachia Cell-Based Screen; type: functional; design: scale not given: in the data most compounds retested in dose-response had high values; conditions: 5 µM

Row | Compound | Percent Effect
1 | O=C(c1cn(CC(=O)N2CCCC2)c2ccccc12)C1CC1 | -23.59%
2 | CN1CCN(Cc2ccccc2CNC(=O)c2ccc(Cl)cc2F)CC1 | -10.17%
3 | CCSc1ccccc1C(=O)NCCn1nc(C(F)(F)F)n(C)c1=O | -21.23%
4 | CC(=O)N1CCC(c2c(CN(C)C)cnc3cc(C)nn23)CC1 | 74.12%
5 | CN(C)CCN1CCOCC2(CCCN(C(=O)c3cccn3C)C2)C1.O=C(O)C(F)(F)F.O=C(O)C(F)(F)F (stereo not given) | -8.448%
6 | CN(Cc1ccco1)C[C@@H]1OC[C@H]2CN(Cc3nccs3)CC[C@H]21.O=C(O)C(F)(F)F.O=C(O)C(F)(F)F | 3.908%
7 | Cc1nnc(CN(C)C2CCN(CCc3cccs3)C2)n1C (stereo not given) | 4.049%
8 | Cl.c1cc(NCc2ccncc2)nc(C2CCCNC2)c1 (stereo not given) | 93.58%
9 | COc1ccc(-c2noc(CN3CCc4cncnc4C3)n2)cc1 | -16.15%
10 | Cc1ccc(CC(=O)N2CCC(c3nnc4n3CCC4)CC2)cc1 | -4.36%
11 | CCn1cc(S(=O)(=O)NC2CCCC2)cn1 | 8.847%
12 | CCCS(=O)(=O)N[C@H]1CN(c2ncccc2C(N)=O)C[C@@H]1C(C)C | -5.813%
13 | CCOc1nnc(CN(C)C2CCCN(c3ccc(C)nn3)C2)s1 (stereo not given) | 91.1%
14 | Cc1cc(-c2cncnc2)nc(C2CCCN2S(C)(=O)=O)n1 (stereo not given) | 120.6%
15 | CN(CC1CCOC1)S(=O)(=O)c1cccc(C(=O)N2CCOCC2)c1 (stereo not given) | 110.2%
16 | O=C1N[C@H]2OCCC[C@H]2[C@H](c2ccccc2C(=O)O)N1 | 55.53%
17 | c1ccc(Cc2noc(CN3CCCC3Cn3cccn3)n2)cc1 (stereo not given) | 101.6%
18 | O=C(O)C(F)(F)F.O=C(O)C(F)(F)F.c1cncc(OCC2CC3(CCN(CC4CC4)CC3)CO2)c1 (stereo not given) | -1.816%
19 | COc1cc(CO)ccc1OCc1nc(C2CC2)no1 | 5.46%
20 | Cc1nc(CN2CCc3ncnc(-c4ccncc4)c3CC2)cs1.O=C(O)C(F)(F)F.O=C(O)C(F)(F)F | -2.21%
21 | Cc1nc(C)n(CC2CCCN(c3ncnc4[nH]ccc34)C2)n1 (stereo not given) | 6.618%
22 | Cc1cc(CS(=O)(=O)NC2CCCCC2)on1 | 4.481%
23 | CN1C(=O)[C@H]2CC[C@@H]1CN(C(=O)c1sccc1S(N)(=O)=O)C2 | 0.6963%
24 | CC1(C(=O)N2CCOCC2)CN(CC2CCOCC2)CCO1 (stereo not given) | 129.5%
25 | CC(C)NC(=O)[C@H]1C[C@@H]2[C@@H](C1)OCCN2Cc1nccs1.O=C(O)C(F)(F)F | 0.8743%

Row | Compound | Percent Effect
26 | CS(=O)(=O)N1CCc2[nH]cnc2C12CCN(C(=O)c1ccccc1)CC2 | -3.54%
27 | COc1ccc2nc(C3CC3)cc(C(=O)NCc3noc(C)n3)c2c1 | 1.07%
28 | COc1cccc(-c2ncc(CN3CCOCC(O)C3)s2)c1 (stereo not given) | -5.443%
29 | CN(Cc1cccc(-n2cccn2)c1)Cc1cccs1 | 32.49%
30 | CN(C)C(=O)CN1CCC2(CCCN(Cc3cccs3)C2)C1=O.O=C(O)C(F)(F)F (stereo not given) | -0.327%
31 | N#Cc1cccc(S(=O)(=O)Nc2c(F)cccc2N2CCCC2)c1 | -6.503%
32 | CNCC(=O)Nc1cccc(-c2cnc(NCCS(C)(=O)=O)nc2)c1 | 116.8%
33 | CC(=O)NCCNC(=O)c1sc(-c2ccc(C)cc2C)nc1C | -3.584%
34 | CN1CCN(Cc2ccncc2)C(=O)C12CCN(Cc1ccsc1)CC2.O=C(O)C(F)(F)F.O=C(O)C(F)(F)F.O=C(O)C(F)(F)F | 58.8%
35 | Nc1cc2c(nn1)CCN(C(=O)c1csc(-c3ccco3)n1)C2 | -0.9791%
36 | CCN(Cc1ccc2c(c1)OCCO2)C(=O)NCc1nncn1CC | 99.19%
37 | Cn1nc(C2CCCN(C(=O)CO)C2)cc1O (stereo not given) | -7.33%
38 | CC(CNC(=O)c1ccccc1Oc1cccnc1)N(C)C (stereo not given) | 3.869%
39 | O=c1c2ccccc2nc2n1CCC2O (stereo not given) | 1.424%
40 | CN1CC2(CCCN(c3cnccn3)C2)OC1=O (stereo not given) | 1.527%
41 | O=C(O)C(F)(F)F.O=C([C@H]1C[C@H]2OCC[C@H]2N(CC2CCOCC2)C1)N1CCCC1 | 10.32%
42 | CCn1nc(-c2ccccc2F)ccc1=O | 11.86%
43 | Cn1ccnc1COc1ccc(CSc2nncn2C2CC2)cc1 | -10.32%
44 | N#Cc1cccc(NC(=O)N2CCCC(N3CCCC3=O)C2)c1 (stereo not given) | -2.402%
45 | O=c1ccc(-c2ccccc2F)nn1CCN1CCCS1(=O)=O | -2.823%
46 | CCc1nc(CN2CCN(C(=O)c3cc(C)nn3C)CC2)cs1 | -4.839%
47 | c1cc(CN2CCCC(c3noc(C4CC4)n3)C2)no1 (stereo not given) | 4.824%
48 | O=C1CCCN1Cc1noc(-c2ccc(Cl)cc2)n1 | 123.5%
49 | Cc1n[nH]cc1C(=O)N1CCCC(c2cccc(-n3ccnc3)n2)C1 (stereo not given) | 117.2%
50 | O=C(Cn1ccc2ncccc2c1=O)N1CCSCC1 | -22.33%

Source: ChEMBL document CHEMBL3988442, “University of Dundee, Small-Polar-MMV Screening Library” (2021)
